Consider 14 compounds from PubChem BioAssay (NCATS).

A short description of experiment [1]: qHTS Assay for Lipid Storage Modulators (AID 1519; calls by dose curve; on activity change, negative = inhibition: on the % scale 0 is the no-effect control and ±100 the full control effect). The following applies: Drosophila S3 cells, BODIPY lipid droplet/cell ratio, laser cytometry, cells loaded with oleic acid. The method, boiled down:
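Cells seeded at 5,000 per well were treated with compounds over a concentration series and loaded with oleic acid (400 uM, as added). Lipid droplet fluorescence (488 nm excitation, 500-530 nm channel) was read by laser-scanning cytometry and normalized to 20 uM Triacsin C.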
For orientation: qHTS replaces the single test concentration by a dilution series.

A short description of experiment [2]: Cell Viability - LYMP2-020 (AID 986).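 Further: plate controls were DMSO only for no effect and tetraoctylammonium bromide at 92 µM for full effect; nearly all actives have a fitted effect of over 55% in size.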 In outline: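 Human lymphoblastoid LYMP2-020 cells (2500/well) preincubated 5 h at 37 C, then treated 24 h at 37 C. Viability measured as intracellular ATP by CellTiter-Glo luminescence after 30 min at room temperature; AC50 from Hill fits.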
Experiment [3] in a line: Cell Viability - LYMP2-022 (AID 987).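 Further: 0% = DMSO alone and full effect = tetraoctylammonium bromide at 92 µM; nearly all actives have a fitted effect of over 55% in size.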 In outline:
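LYMP2-022 lymphoblastoid cells (2500/well, complete medium) were treated with compounds for 24 hours at 37 C; intracellular ATP was then read by CellTiter-Glo luminescence after 30 min at room temperature. AC50 values were derived from Hill-equation fits.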

Experiment [4] can be described thus: Cell Viability - LYMP2-024 (AID 988).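 Further: plate controls were DMSO only for no effect and 92 µM tetraoctylammonium bromide for full effect; nearly all actives have a fitted effect of over 60% in size.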 In outline: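 Human lymphoblastoid LYMP2-024 cells (2500/well) rested 5 hr, then treated with compound for 24 hr at 37 C in complete medium. Viability was measured as intracellular ATP by CellTiter-Glo luminescence. AC50 values came from Hill-equation fits.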
Experiment [5] is described as follows: Cell Viability - LYMP2-026 (AID 989). Further: on the % scale 0 is the no-effect control and ±100 the full control effect; nearly all actives have a fitted effect of over 50% in size. The method, boiled down:
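Human lymphoblastoid LYMP2-026 cells, 2500/well, exposed to compound 24 h at 37 C in complete medium. Viability as intracellular ATP by CellTiter-Glo luminescence; AC50 from Hill fits of qHTS concentration-response.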

The target in experiment [6] is Alpha-galactosidase A (Homo sapiens) (UniProt P06280). In words: Counterscreen for Glucocerebrosidase Inhibitors: qHTS Assay for Human alpha-Galactosidase at pH 4.5 (AID 992). Further: 0% is about no effect. In outline: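 Quantitative HTS: compounds tested from 0.7 nM up to 77 uM against 2 nM enzyme with 80 uM 4-MU alpha-D-galactopyranoside. The 20 min room-temperature reaction is stopped with 1M NaOH/1M glycine, pH 10.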
Alpha-galactosidase A (Homo sapiens), sequence (P06280 whole entry, looked up): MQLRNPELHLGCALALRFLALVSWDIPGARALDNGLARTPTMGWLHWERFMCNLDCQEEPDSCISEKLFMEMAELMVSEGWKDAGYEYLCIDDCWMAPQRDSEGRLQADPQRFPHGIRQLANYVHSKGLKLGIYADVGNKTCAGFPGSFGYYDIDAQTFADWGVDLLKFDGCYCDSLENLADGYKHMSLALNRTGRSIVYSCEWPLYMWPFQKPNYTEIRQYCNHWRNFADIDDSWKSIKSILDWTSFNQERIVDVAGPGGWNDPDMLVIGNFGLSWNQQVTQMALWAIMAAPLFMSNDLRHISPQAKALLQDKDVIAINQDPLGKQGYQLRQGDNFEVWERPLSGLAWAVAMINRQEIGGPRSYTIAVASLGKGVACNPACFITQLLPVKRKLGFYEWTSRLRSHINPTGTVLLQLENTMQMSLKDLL
In general terms: The purpose of a counterscreen is to sort out artefacts and off-target activity.

Experiment [7] in a line: Cell Viability - LYMP1-002 - Assay at 24 hr (AID 993). Further: on the % scale 0 is the no-effect control and ±100 the full control effect. The method, boiled down:
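Human lymphoblastoid LYMP1-002 cells (2500/well) treated 24 h at 37 °C; viability as intracellular ATP by CellTiter-Glo luminescence. Tetraoctylammonium bromide as positive control; AC50 from Hill-equation fits of qHTS concentration-response.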

A short description of experiment [8]: Cell Viability - LYMP1-002 - Assay at 40 hr (AID 994).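 Further: 0% = DMSO only and full inhibition = 92 µM tetraoctylammonium bromide; nearly all actives have a fitted effect of over 60% in size.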 The method, boiled down: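 LYMP1-002 human lymphoblastoid cells (2500/well, complete medium) were treated with compounds for 40 hr at 37 C. Intracellular ATP was measured by CellTiter-Glo luminescence, and AC50 values came from Hill-equation fits of concentration-response data; tetraoctylammonium bromide was the positive control.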

The target in experiment [9] is alpha-glucosidase (Oryza sativa, rice) (UniProt Q653V4). In words: Counterscreen for Glucocerebrosidase Inhibitors: qHTS Assay for Rice alpha-Glucosidase at pH 5.0 (AID 997).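 Further: 0% = full activity with enzyme and -100% = basal without enzyme.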 The method, boiled down: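 Rice alpha-glucosidase (4 nM final) with 400 uM 4-methylumbelliferyl-alpha-D-glucopyranoside in citrate buffer pH 5.0, 20 min at room temperature, stopped at pH 10; fluorescence 365/440 nm, compounds 0.7 nM–77 uM, AC50 from Hill fits.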

Experiment [10] in a line: Validation of Assay for Modulators of Lamin A Splicing (AID 1459; active means well fitted curve in the direction sought with a large enough effect in the signal ratio; the % refers to the signal ratio;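 further: cells exposed to compound for two days before reading; 0% is about no effect; ratio rise marks activators and ratio drop marks inhibitors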). In outline: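 Dual-reporter HeLa S3 line (lamin A-EGFP minigene, DsRed2) treated with compounds 48 hrs, 0.5% DMSO final. Endpoint: EGFP/DsRed2 total intensity ratio from laser-scanning microplate cytometry.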
[11] abbreviates: measured here: cell count channel max response.
Where [12] appears, read: measured here: lipid channel max response.

Several values for one entry are separate records, joined by “and”; a condition that tells them apart may be missing. Equal entries are not always repeated. Records with an inconclusive call do not appear. Activity calls are given as the source filed them. Unless noted, the call rests on the fitted dose curve; in most records, active means well fitted curve in the direction sought with a large enough effect; inconclusive means small, poorly fitted or top-dose-only effect, or another doubt; inactive means no such curve, though single readings can be large; an effect the other way counts as inactive or inconclusive.

For `COc1ccccc1N1CCN(CC(O)COc2cccc3ccccc23)CC1` (stereo not given), the activity change, negative = inhibition in experiment [1] (at 57.5 µM (top of the series)) was 0.0402% (inactive). Also, the results for the max response in experiment [1] (setting [11]) and in experiment [1] (setting [12]) were -17.8% and -14.9%, respectively.
In the case of `COc1ccccc1OCCNCC(O)COc1cccc2[nH]c3ccccc3c12` (stereo not given), the activity change, negative = inhibition in experiment [1] (at 57.5 µM (top of the series)) was 6.43% (inactive). Besides, the max response in [1] (setting [11]) worked out at 5.72%; in experiment [1] (setting [12]) it was 13%.
`NCCS(=O)(=O)O`: the call in experiment [2], in [3], in experiment [4], in experiment [5], in experiment [6] and in experiment [7] was inactive. Also, the outcome in experiment [9] and in [10] was inactive. In experiment [8], the Potency entry was “inactive”. Moreover, the activity change, negative = inhibition in experiment [1] (at 57.5 µM (top of the series)) was 4.96% (inactive) and -0.7% (inactive). The max response in experiment [1] (setting [11]) was -11.2% and -31.9%; in [1] (setting [12]), 15.8% and -31.4%.
As to `NCCc1cnc[nH]1`, the compound was classed as inactive in experiment [6], in [9] and in experiment [10].
As for `CCOC(=O)Nc1ccc(NCc2ccc(F)cc2)nc1N`, the call in experiment [6], in experiment [9] and in experiment [10] was inactive. Besides, the activity change, negative = inhibition in [1] (at 57.5 µM (top of the series)) is 0.206% (inactive). The max response worked out at 49% in [1] (setting [11]) and 49.4% in experiment [1] (setting [12]).
Take `CC(C(=O)O)c1cccc(C(=O)c2ccccc2)c1` (stereo not given): the compound was classed as inactive in experiment [10].
In the case of `Nc1nnc(-c2cccc(Cl)c2Cl)c(N)n1`, the result in experiment [6], in experiment [9] and in [10] was inactive. The activity change, negative = inhibition in [1] (at 57.5 µM (top of the series)) is 1.91% (inactive). Also, the max response in experiment [1] (setting [11]) worked out at 18.9%; in experiment [1] (setting [12]), 20.6%.
Regarding `CC(C)NCC(O)c1ccc(O)c(O)c1` (stereo not given), the result in experiment [2], in [3], in experiment [4], in experiment [5], in [7] and in experiment [10] was inactive. Moreover, in experiment [8], the Potency entry is “inactive”. In addition, the activity change, negative = inhibition in [1] (at 57.5 µM (top of the series)) is 4.99% (inactive) and 0.312% (inactive) and 1.86% (inactive). In addition, the max response in [1] (setting [11]) was 14.1% and -2.95% and -6.8%; in experiment [1] (setting [12]), 18.9% and -2.86% and -5.68%.
As for `CC12CC3CC(C)(C1)CC(N)(C3)C2`, in experiment [1] (at 57.5 µM (top of the series)), the activity change, negative = inhibition was 7.67% (inactive) and 1.43% (inactive). In addition, the max response is 15.3% and 15.6% in experiment [1] (setting [11]); 26.5% and 20.5% in experiment [1] (setting [12]).
Regarding `NC(CO)C(=O)NNCc1ccc(O)c(O)c1O` (stereo not given), the call in experiment [10] was inactive. Besides, the activity change, negative = inhibition in experiment [1] (at 57.5 µM (top of the series)) was 13.3% (inactive). Besides, the max response in [1] (setting [11]) worked out at 25.8%; in experiment [1] (setting [12]), 46.4%.
As to `COc1cc2nc(N(C)CCCNC(=O)C3CCCO3)nc(N)c2cc1OC` (stereo not given), the activity change, negative = inhibition in [1] (at 57.5 µM (top of the series)) is 3.93% (inactive). Moreover, the max response in experiment [1] (setting [11]) is 5.38%; in [1] (setting [12]), 20.8%.
As to `CN1CCN(C2=Nc3cc(Cl)ccc3Nc3ccccc32)CC1`, the call in [6], in experiment [9] and in experiment [10] was inactive.
On to `COc1ccc2c(c1)c(CC(=O)O)c(C)n2C(=O)c1ccc(Cl)cc1`, for which the compound was called inactive in experiment [2], in experiment [3], in experiment [4], in [5], in experiment [6] and in experiment [7]. Also, the compound was called inactive in experiment [9]. Also, the Potency result in [8] is “inactive”. Moreover, the activity change, negative = inhibition was 0.248% (inactive) in [1] (at 25.7 µM (top of the series)) and 13.5% (inactive) in experiment [1] (at 57.5 µM (top of the series)). Moreover, the max response in experiment [1] (setting [11]) is 4.07% and 38%; in [1] (setting [12]) it was -0.937% and 62.5%.
On to `NC12CC3CC(CC(C3)C1)C2`, for which the outcome in experiment [6] and in experiment [9] was inactive. Moreover, the activity change, negative = inhibition is -3.08% (inactive) in [1] (at 25.7 µM (top of the series)); 3.74% (inactive) and -0.728% (inactive) in experiment [1] (at 57.5 µM (top of the series)). Further, the max response in experiment [1] (setting [11]) was 0.387% and 4.41% and -44.8%; in experiment [1] (setting [12]), -3.12% and 9.04% and -45.9%.
